Records with an inconclusive call do not appear. Active and inactive are the calls of the source. Calls come from the whole dose curve; as a rule, active = well fitted inhibition curve with a large enough effect; inconclusive = small, poorly fitted or top-dose-only effect; inactive = no such curve, though single readings can be large or run the other way.
Assay: Acumen qHTS Assay for Inhibitors of the mTORC1 Signaling Pathway in MEF (Tsc2-/-, p53-/-) Cells: Hit Validation;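 note: phospho-rpS6 Ser235/236 immunofluorescence normalized to propidium iodide cell count; nearly all actives have a fitted effect of over 65% in size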;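 for activity change, negative = inhibition: cells exposed to compound for 24 hours; plate controls were DMSO for no effect and 7.5 nM rapamycin control for full effect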
Settings: Acumen imaging; activity change, negative = inhibition: at 37.3 µM (top of the series)
Potency is the fitted concentration of half-maximal effect.

SMILES	activity change, negative = inhibition [%]	Potency
COc1ccc(CCNC(=O)C(C)n2nc(C)c3sc4ccccc4c3c2=O)c(OC)c1 (stereo not drawn)	-17.7	
COc1ccc(NC(=O)CSc2nc3ccccc3n2Cc2cccc(OC)c2)cc1	-5.71	
COc1ccc(CNC(=O)c2cc(-c3ccc(OC)c(OC)c3)nc3n[nH]c(-c4ccc(C)cc4)c23)cc1	-124	
O=C(COc1ccc(F)cc1)Nc1ccc(Cl)c(-c2nc3ccccc3[nH]2)c1	-4.39	
CCOc1ccc(NC(=O)CSc2oc(-c3ccccc3)nc2S(=O)(=O)c2ccc(Cl)cc2)cc1	-112	
Cc1ccc(CS(=O)(=O)c2ncc(Cl)c(C(=O)Nc3nnc(C(C)C)s3)n2)cc1		5.85 µM (active)
Cc1ccc(CN(Cc2cccn2-c2nnc(N3CCCC3=O)s2)C(=O)Nc2ccccc2C(F)(F)F)cc1	-12.7	
Cc1cc(NC(=O)c2ccco2)cc(-c2nc3cc(Cl)ccc3o2)c1O	-46.5	
CCOc1ccccc1NC(=O)CSc1cc(=O)n(CC)c2ccccc12	1.04	
CCS(=O)(=O)c1oc(-c2ccc(F)cc2)nc1S(=O)(=O)c1ccccc1		0.369 µM (active)
COc1cc(C(=O)N(CCCN(C)C)c2nc3c(OC)cccc3s2)cc(OC)c1OC	19.6	
Cc1ccc(-c2nn(C)c(=O)c3ccccc23)cc1S(=O)(=O)NCCCN(C)C	5.39	
Cc1c(C(=O)OC2CCC(C)CC2)[nH]c2c1C(=O)CC(c1ccccc1Cl)C2 (stereo not drawn)	-43.7	
O=C(NCCN1CCN(c2cccc(Cl)c2)CC1)Nc1ccccc1C(F)(F)F	-3.27	
CCCCOc1ccc(CN2C(=O)C(=O)c3cc(Br)cc(C)c32)cc1OC		4.65 µM (active)
CS(=O)(=O)N(CC(=O)NCCc1ccccc1)c1cc(C(F)(F)F)ccc1Cl	30.3	
Cc1cccc(-c2nc3c(cnn3-c3ccccc3)c(=O)n2-c2ccc(Br)cc2)c1	-37.3	
COc1ccc(OC)c(NC(=O)c2nnn(CC(=O)Nc3ccc(C(C)C)cc3)c2N)c1	-27.6	
COc1ccccc1N1CCN(Cc2cc(COC(C)C)c3cccnc3c2O)CC1		5.21 µM (active)

SMILES	activity change, negative = inhibition [%]	Potency
CCOC(=O)c1c(C)[nH]c(CCC(=O)NCCCN2CCN(c3cc(C)ccc3C)CC2)c1C		16.5 µM (active)
COc1ccc(CCCc2nnc(SCC(=O)Nc3ccc(OC)cc3)o2)cc1	14	
Cc1ccc(CN2C(=O)C(O)(CC(=O)c3ccc(C)cc3)c3ccccc32)cc1 (stereo not drawn)		4.65 µM (active)
CCOC(=O)c1sc2ccccc2c1S(=O)(=O)Nc1ccc(CC)cc1	-9.52	
COc1ccccc1NC(=O)CSc1ccc(-c2ccccn2)nn1		11.7 µM (active)
Cc1ccc(NC(=O)c2c(NC(=O)C(F)(F)F)sc3c2CCCCC3)cc1	-36.6	
Cc1cccn2c(Nc3ccccc3)c(-c3cccs3)nc12	26.1	
O=C(Cn1c(=O)n(Cc2ccc3c(c2)OCO3)c(=O)c2ccc(C(=O)NC3CCCCC3)cc21)Nc1ccccc1F	-94.5	
COc1ccc(OCC(O)Cn2c(=N)n(CCN3CCCCC3)c3ccccc32)cc1 (stereo not drawn)		16.5 µM (active)
CC(C)OCCCn1c(=O)c2ccccc2n2c(-c3ccc(F)cc3)nnc12	17.3	
CC1CCCN(CCCNC(=O)c2cc3c(Cl)nc4ccccc4c3s2)C1 (stereo not drawn)	-16.9	
COc1ccc(OC)c(NC(=O)c2nc(S(=O)(=O)Cc3ccc(F)cc3)ncc2Cl)c1		2.07 µM (active)
CCN(c1ccccc1)S(=O)(=O)c1ccc(NC(=O)c2nc(S(C)(=O)=O)ncc2Cl)cc1		4.14 µM (active)
COc1ccc(OC)c(C(=O)CC2(O)C(=O)N(Cc3ccccc3C)c3ccccc32)c1 (stereo not drawn)		2.61 µM (active)
CCNC(=O)c1c(NC(=O)c2nc(S(=O)(=O)CC)ncc2Cl)sc2c1CCCC2		1.31 µM (active)
COc1cc(C(=O)n2nc(C)c(Sc3ccc(Cl)cc3)c2C)cc(OC)c1OC	-8.63	
CCCS(=O)(=O)c1c(S(=O)(=O)CCC)c2cc(C(C)(C)C)ccn2c1C(=O)c1ccc(OC)c(OC)c1	-5.67	
Cc1ccccc1OCCn1c(=N)n(C(C)C)c2ccccc21		8.26 µM (active)
FC(F)(F)c1cccc(Nc2nc3nonc3nc2Nc2ccc(Cl)cc2)c1		1.65 µM (active)

Reference: PubChem BioAssay AID651784 (National Center for Advancing Translational Sciences (NCATS), 2012)
